From PubChem BioAssay (EPA / NIEHS)
Results filed as inconclusive are left out. Calls of active or inactive are those of the source. Rule for the calls, unless noted: active = hit-call score of the fitted dose curve at least 0.9, where 1 is the maximum; inactive = score below 0.9.

What was measured:
[1] = ATG_PBREM_CIS: Attagene CIS-FACTORIAL HepG2 Assay for human Phenobarbital-responsive Enhancer Module (PBREM) (AID 2282955); details: HepG2 PBREM cis-reporter, Attagene multiplexed transcription; actives raise or lower the signal
Method in brief: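 Multiplexed cis-reporter readout in human hepatoma HepG2 cells; PBREM-regulated transcript quantified after 24 h exposure by fluorescent RT-PCR fragment analysis. Signal changes up or down fitted relative to DMSO.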

[2] = biological target: Paired box protein Pax-6 (Homo sapiens) (UniProt P26367); assay: ATG_Pax6_CIS: Attagene CIS-FACTORIAL HepG2 Assay for human Paired Box 6 (PAX6) (AID 2282956); details: HepG2 CIS-FACTORIAL PAX6 reporter transcription, RNA readout; actives raise or lower the signal
Sequence of Paired box protein Pax-6 (Homo sapiens) (P26367 whole entry, looked up): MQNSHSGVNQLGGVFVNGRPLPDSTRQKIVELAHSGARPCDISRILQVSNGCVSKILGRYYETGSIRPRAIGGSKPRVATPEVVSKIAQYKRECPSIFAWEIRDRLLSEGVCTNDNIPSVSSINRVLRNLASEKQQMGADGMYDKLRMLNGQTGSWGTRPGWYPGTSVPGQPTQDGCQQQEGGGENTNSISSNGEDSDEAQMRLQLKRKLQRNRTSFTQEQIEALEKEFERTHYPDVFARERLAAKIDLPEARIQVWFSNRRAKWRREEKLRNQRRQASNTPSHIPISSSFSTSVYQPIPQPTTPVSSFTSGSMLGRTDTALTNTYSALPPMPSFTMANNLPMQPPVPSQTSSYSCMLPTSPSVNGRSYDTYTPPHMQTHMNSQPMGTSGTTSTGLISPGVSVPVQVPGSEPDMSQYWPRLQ
Method in brief: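 After twenty-four hours of chemical exposure, transfected HepG2 cells are harvested for RNA. Cis-promoter reporter transcripts are amplified, fluorescently labelled and sized by capillary electrophoresis, with gain and loss of signal scored against DMSO.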

[3] = ATG_PXRE_CIS: Attagene CIS-FACTORIAL HepG2 Assay for human Pregnane X Receptor Element (PXRE) (AID 2282957); details: HepG2 Attagene CIS-FACTORIAL PXRE reporter, mRNA; actives raise or lower the signal
Method in brief: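 HepG2 cells transiently transfected with cis-element-driven multiplexed reporter units; after 24 h chemical exposure, reporter mRNA measured by RT-PCR, 6-FAM labelling, HpaI digestion and capillary electrophoresis. Bidirectional fitting relative to DMSO.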

[4] = ATG_RORE_CIS: Attagene CIS-FACTORIAL HepG2 Assay for human RAR-related Orphan Receptor Element (RORE) (AID 2282959); details: HepG2 Attagene cis-factorial RORE reporter, mRNA; actives raise or lower the signal
Method in brief: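 Transfect HepG2 with MRTUs; treat 24 h; extract RNA; RT with oligo(dT); PCR with reporter-specific primers; 6-FAM primer extension; HpaI digest 2 h at 37 C; capillary electrophoresis. Fit vs DMSO, bidirectional.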

[5] = ATG_Sox_CIS: Attagene CIS-FACTORIAL HepG2 Assay for human SRY-box transcription factor (SOX) (AID 2282960); details: HepG2 Attagene cis-factorial SOX reporter, mRNA; actives raise or lower the signal
Method in brief: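 Fluorescence-labelled cDNA fragments from reporter transcripts, sized by CE, give the signal. Cells: HepG2, transiently transfected with cis-regulated reporter units. Exposure 24 h; DMSO negative control; bidirectional curve fitting.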

[6] = biological target: Transcription factor Sp1 (Homo sapiens) (UniProt P08047); assay: ATG_Sp1_CIS: Attagene CIS-FACTORIAL HepG2 Assay for human Specificity Protein 1 (Sp1) (AID 2282961); details: HepG2 Sp1 cis-reporter transcription, actives raise or lower the signal
Sequence of Transcription factor Sp1 (Homo sapiens) (P08047 whole entry, looked up): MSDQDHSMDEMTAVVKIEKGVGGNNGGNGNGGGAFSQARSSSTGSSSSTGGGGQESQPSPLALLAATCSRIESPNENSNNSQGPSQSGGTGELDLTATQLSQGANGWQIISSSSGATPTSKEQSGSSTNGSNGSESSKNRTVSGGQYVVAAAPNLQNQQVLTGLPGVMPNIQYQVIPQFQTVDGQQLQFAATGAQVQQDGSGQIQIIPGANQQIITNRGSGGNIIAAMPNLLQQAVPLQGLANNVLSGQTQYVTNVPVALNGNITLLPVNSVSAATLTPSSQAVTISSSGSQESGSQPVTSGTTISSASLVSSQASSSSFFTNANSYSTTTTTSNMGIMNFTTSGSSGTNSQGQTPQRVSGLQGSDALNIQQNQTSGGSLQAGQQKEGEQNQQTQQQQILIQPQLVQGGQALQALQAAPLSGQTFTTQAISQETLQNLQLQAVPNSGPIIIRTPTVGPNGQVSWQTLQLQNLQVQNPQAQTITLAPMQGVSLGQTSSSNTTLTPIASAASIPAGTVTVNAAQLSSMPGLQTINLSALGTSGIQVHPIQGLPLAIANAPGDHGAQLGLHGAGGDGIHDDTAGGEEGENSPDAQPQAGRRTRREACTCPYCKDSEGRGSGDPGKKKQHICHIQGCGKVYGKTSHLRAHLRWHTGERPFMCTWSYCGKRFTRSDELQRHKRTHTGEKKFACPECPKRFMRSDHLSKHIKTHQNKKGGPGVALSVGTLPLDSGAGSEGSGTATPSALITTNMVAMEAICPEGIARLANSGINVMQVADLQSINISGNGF
Method in brief: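 Chemicals are dosed onto HepG2 cells transfected with multiple cis-promoter reporter constructs, and after 24 h reporter RNA is reverse-transcribed, PCR-amplified and resolved by capillary electrophoresis for fluorescence quantitation; activity is scored up or down against DMSO.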

[7] = ATG_SREBP_CIS: Attagene CIS-FACTORIAL HepG2 Assay for human Sterol Regulatory Element Binding (SREBP) (AID 2282962); details: HepG2 Attagene cis-factorial SREBP reporter, mRNA; actives raise or lower the signal
Method in brief: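 Twenty-four hours after chemical dosing of transfected HepG2 cultures, reporter RNA was converted to cDNA, amplified, end-labelled with 6-FAM and resolved by capillary electrophoresis. Responses were fitted relative to DMSO.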

[8] = biological target: Signal transducer and activator of transcription 3 (Homo sapiens) (UniProt P40763); assay: ATG_STAT3_CIS: Attagene CIS-FACTORIAL HepG2 Assay for human Signal Transducer and Activator of Transcription 3 (STAT3) (AID 2282963); details: HepG2, Attagene cis-factorial STAT3 reporter transcription; actives raise or lower the signal
Sequence of Signal transducer and activator of transcription 3 (Homo sapiens) (P40763 whole entry, looked up): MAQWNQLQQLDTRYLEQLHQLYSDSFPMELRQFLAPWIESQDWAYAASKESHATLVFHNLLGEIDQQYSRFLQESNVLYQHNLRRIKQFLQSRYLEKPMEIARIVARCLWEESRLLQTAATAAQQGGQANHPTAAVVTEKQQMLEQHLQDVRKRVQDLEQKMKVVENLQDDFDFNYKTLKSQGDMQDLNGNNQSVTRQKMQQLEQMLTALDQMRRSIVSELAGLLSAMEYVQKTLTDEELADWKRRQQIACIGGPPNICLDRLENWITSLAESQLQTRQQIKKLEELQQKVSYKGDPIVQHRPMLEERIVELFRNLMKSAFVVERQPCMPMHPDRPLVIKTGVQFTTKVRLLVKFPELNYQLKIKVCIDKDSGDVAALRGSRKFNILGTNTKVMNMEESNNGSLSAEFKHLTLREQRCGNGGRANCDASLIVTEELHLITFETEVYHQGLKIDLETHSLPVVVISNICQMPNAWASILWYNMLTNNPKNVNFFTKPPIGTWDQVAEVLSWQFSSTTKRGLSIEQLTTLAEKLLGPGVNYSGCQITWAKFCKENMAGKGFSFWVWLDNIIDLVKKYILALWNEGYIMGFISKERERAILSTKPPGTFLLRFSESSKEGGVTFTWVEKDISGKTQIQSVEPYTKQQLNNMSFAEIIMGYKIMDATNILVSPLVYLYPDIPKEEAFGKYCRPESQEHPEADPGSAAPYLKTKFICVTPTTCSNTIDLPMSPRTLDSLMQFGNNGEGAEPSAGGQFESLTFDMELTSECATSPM
Method in brief: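 HepG2 cells transiently transfected with multiple cis-element-driven reporter units report endogenous transcription factor activity. After 24 h compound exposure, reporter mRNA is measured by RT-PCR, 6-FAM labelling, HpaI digestion and capillary electrophoresis. Fitted bidirectionally versus DMSO.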

[9] = ATG_TA_CIS: Attagene CIS-FACTORIAL HepG2 Assay for human TA Basal Promoter (AID 2282964); details: HepG2 Attagene CIS-factorial TA basal promoter reporter; actives raise or lower the signal
Method in brief: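 Transient MRTU transfection of HepG2 preceded 24 h compound exposure. Reporter mRNA levels were then read by RT-PCR with capillary electrophoresis, and this background-control endpoint was fitted bidirectionally to DMSO.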

[10] = ATG_TCF_b_cat_CIS: Attagene CIS-FACTORIAL HepG2 Assay for human T-Cell-Factor with beta-catenin (TCF/b-cat) (AID 2282965); details: HepG2 TCF/beta-catenin cis-reporter transcription, actives raise or lower the signal
Method in brief: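 Cells of the HepG2 line carry transiently transfected reporter units whose promoters respond to endogenous factors. Twenty-four hours post-dosing, reporter mRNA induction is measured by fluorescent RT-PCR and capillary electrophoresis, with DMSO as baseline.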

[11] = ATG_TAL_CIS: Attagene CIS-FACTORIAL HepG2 Assay for human TAL Basal Promoter (AID 2282966); details: HepG2 Attagene cis-factorial TAL promoter reporter; actives raise or lower the signal;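 note: background control endpoint measuring basal TAL promoter reporter mRNA not a specific factor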
Method in brief: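 HepG2 cells transiently transfected with multiplexed cis-promoter reporter units, dosed 24 h. Reporter mRNA quantified by RT-PCR, 6-FAM labelling, HpaI digestion and capillary electrophoresis; TAL basal promoter serves as background control, fitted bidirectionally versus DMSO.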

[12] = ATG_TGFb_CIS: Attagene CIS-FACTORIAL HepG2 Assay for human Transforming Growth Factor (TGF) (AID 2282967); details: HepG2 Attagene CIS TGFb reporter, mRNA transcription; actives raise or lower the signal
Method in brief: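 After a 24-hour incubation with compound, transfected HepG2 cells were lysed for RNA; reporter cDNA was amplified, fluorescently end-labeled and separated by CE. DMSO served as baseline for bidirectional fits.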

[13] = ATG_VDRE_CIS: Attagene CIS-FACTORIAL HepG2 Assay for human Vitamin D Receptor Element (VDRE) (AID 2282968); details: HepG2 VDRE cis-reporter transcription, actives raise or lower the signal
Method in brief: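 Transiently transfected HepG2 cells carrying cis-regulated reporter transcription units were exposed for 24 h. Reporter mRNA was measured by RT-PCR with fluorescent labelling and capillary electrophoresis, and fitted in both directions against DMSO.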

[14] = biological target: X-box-binding protein 1 (Homo sapiens) (UniProt P17861); assay: ATG_Xbp1_CIS: Attagene CIS-FACTORIAL HepG2 Assay for human X-box Binding Protein 1 (XBP1) (AID 2282972); details: HepG2 XBP1 cis-element reporter, Attagene multiplex; actives raise or lower the signal
Sequence of X-box-binding protein 1 (Homo sapiens) (P17861 whole entry, looked up): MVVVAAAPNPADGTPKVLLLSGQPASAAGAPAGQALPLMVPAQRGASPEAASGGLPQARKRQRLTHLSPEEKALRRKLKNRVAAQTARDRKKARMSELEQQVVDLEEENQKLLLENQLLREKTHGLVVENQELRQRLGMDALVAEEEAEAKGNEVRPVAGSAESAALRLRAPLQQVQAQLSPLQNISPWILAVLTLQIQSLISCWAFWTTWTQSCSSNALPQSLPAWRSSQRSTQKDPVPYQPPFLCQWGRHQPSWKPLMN
Method in brief: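 After a 24-hour chemical exposure of HepG2 cells carrying cis-regulated reporters, reporter mRNA levels are assessed. Quantification uses RT-PCR, 6-FAM labelling and capillary electrophoresis. Gain- or loss-of-signal is fitted against DMSO.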

[15] = ATG_GAL4_TRANS: Attagene TRANS-FACTORIAL HepG2 Assay for GAL4 (Internal Marker) (AID 2282976; active = hit-call score of the fitted dose curve at least 0.9, where 1 is the maximum); details: HepG2 Attagene TRANS GAL4 internal marker reporter
Method in brief: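 Background-control readout: GAL4-UAS reporter transcript in transiently transfected HepG2 cells after 24 h compound exposure. Measured by RT-PCR, 6-FAM primer extension, HpaI digest and capillary electrophoresis; gain-of-signal fit versus DMSO.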

[16] = ATG_PPRE_CIS: Attagene CIS-FACTORIAL HepG2 Assay for human Peroxisome Proliferator-activated Response Element (PPRE) (AID 2282958); details: HepG2 PPRE cis-element reporter, Attagene transcription factor profiling; actives raise or lower the signal
Method in brief: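 DMSO served as negative control and baseline for bidirectional curve fitting. Signal came from PPRE-regulated reporter mRNA in HepG2 cells, measured 24 h post-dosing by RT-PCR, 6-FAM primer extension and capillary electrophoresis.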

[17] = ATG_M_19_TRANS: Attagene TRANS-FACTORIAL HepG2 Assay for M19 Transcription Factor (Internal Marker) (AID 2282974; active = hit-call score of the fitted dose curve at least 0.9, where 1 is the maximum); details: HepG2 Attagene TRANS-FACTORIAL M19 internal marker reporter
Method in brief: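 Multiplexed TRANS format: HepG2 liver cells bearing transient GAL4-UAS reporter units, chemical treatment 24 h, reporter transcripts quantified by RT-PCR plus capillary electrophoresis. DMSO defines baseline.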

[18] = biological target: Nuclear receptor subfamily 1 group I member 3 (Homo sapiens) (UniProt Q14994); assay: ATG_CAR_TRANS: Attagene TRANS-FACTORIAL HepG2 Assay for human Constitutive Androstane Receptor (CAR) (AID 2282969; active = hit-call score of the fitted dose curve at least 0.9, where 1 is the maximum;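 note: activators raise reporter mRNA above DMSO so AC50 marks induction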); details: HepG2 Attagene TRANS-FACTORIAL CAR reporter
Sequence of Nuclear receptor subfamily 1 group I member 3 (Homo sapiens) (Q14994 whole entry, looked up, the tested form may be a part): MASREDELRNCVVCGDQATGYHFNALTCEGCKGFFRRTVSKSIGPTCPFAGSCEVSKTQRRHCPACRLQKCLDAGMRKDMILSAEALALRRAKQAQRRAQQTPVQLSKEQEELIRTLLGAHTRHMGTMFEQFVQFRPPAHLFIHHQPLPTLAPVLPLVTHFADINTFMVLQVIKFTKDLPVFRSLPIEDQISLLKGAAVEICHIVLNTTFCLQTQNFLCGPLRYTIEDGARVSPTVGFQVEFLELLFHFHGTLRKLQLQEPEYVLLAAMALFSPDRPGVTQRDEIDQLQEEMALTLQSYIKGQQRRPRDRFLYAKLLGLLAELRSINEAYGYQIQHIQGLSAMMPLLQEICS
Method in brief: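 HepG2 cells transiently transfected with GAL4-UAS reporter units; TRANS format reads activity of exogenous chimeric NR-Gal4 protein. After 24 h dosing, reporter mRNA quantified by RT-PCR, 6-FAM labelling and capillary electrophoresis; gain of signal fitted against DMSO.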

[19] = biological target: Estrogen receptor (Homo sapiens) (UniProt P03372); assay: ATG_ERa_TRANS: Attagene TRANS-FACTORIAL HepG2 Assay for human Estrogen Receptor alpha (ERa) (AID 2282970; active = hit-call score of the fitted dose curve at least 0.9, where 1 is the maximum); details: HepG2 Attagene TRANS ERa GAL4 reporter, mRNA
Sequence of Estrogen receptor (Homo sapiens) (P03372 whole entry, looked up, the tested form may be a part): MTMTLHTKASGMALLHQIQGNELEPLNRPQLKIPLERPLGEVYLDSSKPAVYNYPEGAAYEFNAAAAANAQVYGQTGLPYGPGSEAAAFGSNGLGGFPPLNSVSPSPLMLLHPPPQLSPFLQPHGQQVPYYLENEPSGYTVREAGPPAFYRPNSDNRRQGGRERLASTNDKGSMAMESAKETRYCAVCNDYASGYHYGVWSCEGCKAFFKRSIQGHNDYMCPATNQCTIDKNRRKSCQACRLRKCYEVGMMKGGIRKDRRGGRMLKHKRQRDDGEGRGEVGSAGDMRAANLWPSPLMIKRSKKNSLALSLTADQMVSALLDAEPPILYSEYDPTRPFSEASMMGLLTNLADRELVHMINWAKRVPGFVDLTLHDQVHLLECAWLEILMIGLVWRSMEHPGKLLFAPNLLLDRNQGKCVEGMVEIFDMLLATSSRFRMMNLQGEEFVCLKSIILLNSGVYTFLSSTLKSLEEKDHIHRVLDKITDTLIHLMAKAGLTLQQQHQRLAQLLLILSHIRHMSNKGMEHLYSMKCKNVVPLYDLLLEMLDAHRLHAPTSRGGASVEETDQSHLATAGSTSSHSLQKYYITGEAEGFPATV
Method in brief: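 HepG2 cells transiently transfected with multiplexed GAL4-UAS reporter units read out chimeric NR-Gal4 activity. After 24 h compound exposure, reporter mRNA was quantified by RT-PCR, 6-FAM labeling, HpaI digestion and capillary electrophoresis, relative to DMSO.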

[20] = biological target: Steroid hormone receptor ERR1 (Homo sapiens) (UniProt P11474); assay: ATG_ERRa_TRANS: Attagene TRANS-FACTORIAL HepG2 Assay for human Estrogen-Related Receptor alpha (ERRa) (AID 2282971; active = hit-call score of the fitted dose curve at least 0.9, where 1 is the maximum); details: HepG2 Attagene TRANS reporter, ERRa transactivation
Sequence of Steroid hormone receptor ERR1 (Homo sapiens) (P11474 whole entry, looked up, the tested form may be a part): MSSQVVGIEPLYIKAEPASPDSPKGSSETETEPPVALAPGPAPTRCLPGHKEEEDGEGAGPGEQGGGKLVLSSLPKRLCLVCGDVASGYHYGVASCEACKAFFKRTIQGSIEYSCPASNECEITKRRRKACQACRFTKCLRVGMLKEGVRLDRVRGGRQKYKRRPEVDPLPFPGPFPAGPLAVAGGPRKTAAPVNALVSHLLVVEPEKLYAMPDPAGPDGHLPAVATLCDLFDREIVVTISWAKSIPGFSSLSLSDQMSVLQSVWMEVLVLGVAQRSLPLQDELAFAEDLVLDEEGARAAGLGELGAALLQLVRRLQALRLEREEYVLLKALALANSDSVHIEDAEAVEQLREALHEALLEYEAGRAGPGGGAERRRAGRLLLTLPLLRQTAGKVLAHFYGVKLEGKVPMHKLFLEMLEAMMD
Method in brief: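 HepG2 cells transiently transfected with GAL4-UAS reporter units and chimeric NR-Gal4 constructs; after 24 hour compound incubation, reporter mRNA quantified by RT-PCR, fluorescent labelling and capillary electrophoresis, gain of signal versus DMSO.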

Measured: AC50

C=C(C)C(N)=O
not listed: [16] | [17] | [18] | [19] | [20]
inactive: all other assays above

CCC(=O)OCC=Cc1ccccc1
active: [3] 33.1 µM
not listed: [6] | [12] | [17] | [18] | [19] | [20]
inactive: all other assays above

S=c1[nH][nH]c(=S)s1
not listed: [16] | [18] | [19] | [20]
inactive: all other assays above

CC(=O)c1ccc(O)cc1
active: [3] 100 µM
not listed: [16] | [17] | [20]
inactive: all other assays above

O=C(C=Cc1ccccc1)OCCCc1ccccc1
active: [3] 19.9 µM | [19] 15.3 µM
not listed: [16] | [18] | [20]
inactive: all other assays above

O=c1cc[nH]cc1
active: [3] 21 µM | [12] 0.0823 µM
not listed: [6] | [10] | [15] | [17] | [19] | [20]
inactive: all other assays above

CCCCCCCCCC(=O)OCC
active: [13] 44.1 µM
not listed: [6] | [12] | [17] | [18] | [19] | [20]
inactive: all other assays above

N#CCCNCCC#N
not listed: [6] | [9] | [10] | [17] | [20]
inactive: all other assays above

CCCCCCOC(C)=O
not listed: [4] | [12] | [17] | [18] | [20]
inactive: all other assays above

Cc1cccc(C)c1
active: [3] 34.4 µM
not listed: [6] | [12] | [15] | [17] | [18] | [19] | [20]
inactive: all other assays above

CCCCCCCCOS(=O)(=O)O
active: [16] 31.3 µM | [19] 100 µM
not listed: [6] | [13] | [17]
inactive: all other assays above

CCC(C)C1CCCCC1=O (stereo unspecified)
not listed: [14] | [16] | [18]
inactive: all other assays above

NCCN1CCNCC1
not listed: [15] | [16] | [20]
inactive: all other assays above

CCCCCCCCSCc1cc(C)c(O)c(CSCCCCCCCC)c1
active: [3] 19.8 µM
not listed: [16] | [17] | [19] | [20]
inactive: all other assays above

CN(C)C(=O)Nc1ccccc1
active: [3] 26.5 µM
not listed: [9] | [15] | [16] | [18] | [19] | [20]
inactive: all other assays above
